A short description of test [1]: qHTS profiling of the MIPE4 collection as inhibitors of Plasmodium falciparum (DD2) proliferation (Rep 2) (AID 743346; call rule not given here). The settings on record: P. falciparum Dd2 in erythrocytes, SYBR Green DNA, 72 h; at 28.5 µM unless noted. The method in brief:
(§1)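 Erythrocytes infected with P. falciparum (0.3% parasitemia, 2.5% hematocrit) incubated with compounds 72 h at 37 C, 5% CO2. Lysis with saponin/Triton buffer containing SYBR Green I, overnight at room temperature in the dark; DNA fluorescence (485/535 nm) normalised to 0.29 uM artemisinin and DMSO.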
(In qHTS, concentration-response curves come from the screen itself.)

Test [2] in a line: qHTS profiling of the MIPE4 collection as inhibitors of Plasmodium falciparum (HB3) proliferation (AID 743347; call rule not given here;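 also: plate controls were DMSO vehicle wells for no effect and artemisinin wells for full effect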). As to conditions: P. falciparum HB3 in erythrocytes, SYBR Green DNA, 72 h; at 28.5 µM unless noted. The method in brief: as §1
The nature of test [3]: High-throughput drug toxicity screening in the BPDCN cell line Gen2.2 (AID 1224824; call rule not given here;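 also: cells exposed to compounds for 48 h before reading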). The settings on record: Gen2.2 BPDCN cells; at 45.8 µM (top of the series) unless noted. In outline:
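Readout is ATP luminescence from Gen2.2 cells after two days of drug exposure in serum-containing medium at 37 °C. Values express percent activity, with vehicle defining full signal and 9.2 uM bortezomib defining zero.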

The nature of test [4]: High-throughput drug toxicity screening in the BPDCN cell line Cal-1 (AID 1224825; call rule not given here). The settings on record: Cal-1 BPDCN cell viability, qHTS; at 45.8 µM (top of the series) unless noted. The method in brief:
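Cal-1 cells, 500 per well in phenol-red-free RPMI with 10% FBS, exposed to compounds for 48 hours at 37C, 5% CO2. Viability read by CellTiter-Glo luminescence; percent activity normalized to DMSO (100%) and 9.2 uM bortezomib final (0%).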

Test [5] is described as follows: qHTS assay for measurement of the activity of small molecule inhibitors on Zika virus induced Caspase-3 activity in human iPSC derived neural progenitor cells (hNPCs) (AID 1224857). Also: % of control where 0% means no effect; nearly all actives have a fitted effect of over 65% in size. In outline:
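Human iPSC-derived neural progenitor cells pretreated 1 hr with compounds, then infected with Zika virus (2 FFU/cell) for 6 hours at 37 C. Caspase-3/7 measured by Caspase-Glo luminescence; % inhibition calculated from induction scaled to uninfected (0%) and infected (100%) wells.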

Test [6] can be described thus: qHTS assay for measurement of the activity of small molecule inhibitors on Zika virus induced Caspase-3 activity in human astrocytoma cells (AID 1224859).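 Also: plate controls were ZIKV-infected untreated cells for no effect and uninfected cells for full effect.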 The method in brief: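 SNB-19 astrocytoma cells, 250/well, pretreated 1 h with compounds, then Zika virus at 2 FFU/cell for 6 h at 37 C; Caspase-Glo 3/7 luminescence after 30 min; percent inhibition normalised to uninfected and infected controls.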

Test [7] in a line: qHTS Screen of the MIPE 4.0 Collection Against Ewings Sarcoma (RDES) (AID 1259252). Also: nearly all actives have a fitted effect of over 35% in size. Also: potency is read from the fitted curve at half-maximal effect. In outline:
(§2)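 Viability screen: 48 h incubation at 37C, 95% humidity, 5% CO2 with serially titrated compound, followed by CellTiter-Glo readout.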

Test [8] can be described thus: qHTS Screen of the MIPE 4.0 Collection Against Ewings Sarcoma (TC71) (AID 1259253). Also: nearly all actives have a fitted effect of over 40% in size. Also: potency is read from the fitted curve at half-maximal effect. The method in brief:
as §2

The nature of test [9]: qHTS Screen of the MIPE 4.0 Collection Against Ewings Sarcoma (EW8) (AID 1259255). Also: nearly all actives have a fitted effect of over 35% in size. Also: potency is read from the fitted curve at half-maximal effect.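 As to viability: 100% = DMSO-treated cells and 0% = medium-only wells without cells.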 The method in brief:
as §2

Test [10] in a line: qHTS Screen of the MIPE 4.0 Collection Against Ewings Sarcoma (TC32) (AID 1259256). Also: nearly all actives have a fitted effect of over 45% in size. Also: potency is read from the fitted curve at half-maximal effect. In outline:
as §2

Structures are written as SMILES. Results filed as inconclusive are left out. The source made the active and inactive calls. Unless noted, calls follow the shape of the dose curve; as a rule, active = well fitted inhibition curve with a large enough effect; inconclusive = small, poorly fitted or top-dose-only effect; inactive = no such curve, though single readings can be large or run the other way.

As for `Nc1ncn([C@@H]2O[C@H](CO)[C@@H](O)[C@@H]2O)c(=O)n1`, in test [1], the parasite growth, % of control (lower = inhibition) came to 92.3%. This molecule also registered a growth, % of control in [2] of 95%. Moreover, the cell viability, % of control (lower = more cytotoxic) in test [3] worked out at 15.6%. Also, the viability (% of control) in test [4] stood at 5.42%. In addition, the Potency entry in test [5] and in test [6] was “inactive” each time. Besides, the Potency in test [7] was 6.62 µM (active); in test [8], 4.18 µM (active); in test [9], 7.43 µM (active); in test [10] it was 4.69 µM (active).
As for `CC(Cc1ccc(O)c(O)c1)(NN)C(=O)O` (stereo not given), in [1], the parasite growth, % of control (lower = inhibition) was 75.5%. Further, in test [2], the growth, % of control was 54.9%. The cell viability, % of control (lower = more cytotoxic) in test [3] amounted to 108%. Further, the viability (% of control) in [4] amounted to 91.3%. Further, the Potency result in test [5], in test [6], in test [7], in test [8] and in [9] was “inactive” in each case. For the same molecule, the Potency in test [10] was 23.5 µM (active).
`CC[C@]12C=CCN3CC[C@@]4(c5cc([C@@]6(C(=O)OC)C[C@H]7C[C@@H](C(C)(F)F)CN(Cc8c6[nH]c6ccccc86)C7)c(OC)cc5N(C)[C@H]4[C@@](O)(C(=O)OC)[C@H]1OC(C)=O)[C@@H]32` returned a parasite growth, % of control (lower = inhibition) in [1] of 24.8%. In [2], the growth, % of control stood at 16.3%. Moreover, in [3], the cell viability, % of control (lower = more cytotoxic) was found to be 8.97%. Besides, the viability (% of control) in test [4] is 9.46%. In addition, the Potency result in [5], in test [6] and in test [10] was “inactive” in each case. For the same molecule, the Potency in [7] was 0.0105 µM (active); in test [8] it was 0.0187 µM (active); in test [9], 0.0053 µM (active).
As for `CCOC(=O)[C@H](CCc1ccccc1)N[C@@H](C)C(=O)N1[C@@H](C(=O)O)C[C@H]2CCC[C@@H]21`, the parasite growth, % of control (lower = inhibition) in test [1] came to 14.6%. Also, the growth, % of control in [2] came out at 4.34%. For the same molecule, the cell viability, % of control (lower = more cytotoxic) in test [3] was 7.77%. For the same molecule, the viability (% of control) in test [4] was 4.82%. For the same molecule, the Potency result in [5] and in [6] was “inactive” in each case. Moreover, the Potency in [7] was 5.26 µM (active); in test [8], 14.8 µM (active); in test [9] it was 18.7 µM (active); in [10], 16.6 µM (active).
In turn, `CCCNC(=O)[C@H]1O[C@H]1C(=O)N[C@H](C(=O)N1CCC[C@@H]1C(=O)OC)C(C)CC` (stereo not given in full) had a parasite growth, % of control (lower = inhibition) in test [1] of 52.3%. Further, in test [2], the growth, % of control turned out to be 102%. Further, the cell viability, % of control (lower = more cytotoxic) in [3] amounted to 18.6%. Besides, in [4], the viability (% of control) was determined as 8.18%. Moreover, the Potency result in test [5] and in test [6] was “inactive” each time. Also, the Potency is 3.32 µM (active) in test [7], 6.62 µM (active) in test [8], 11.8 µM (active) in [9] and 5.26 µM (active) in [10].
For `CC(C)N1[N]C(=C2C=c3cc(O)ccc3=N2)c2c(N)ncnc21`, the parasite growth, % of control (lower = inhibition) in [1] came out at 10.7%. In [2], this molecule yielded a growth, % of control of 3.6%. Further, in test [3], the cell viability, % of control (lower = more cytotoxic) turned out to be 2.36%. Further, in [4], the viability (% of control) was 2.77%. Further, the Potency entry in [5] and in test [6] was “inactive” each time. For the same molecule, the Potency in [7] is 1.87 µM (active); in [8], 0.372 µM (active); in test [9], 0.418 µM (active); in test [10], 0.209 µM (active).
In test [1], `CCC(C(=O)O)C1CCC(C)C(C(C)C(O)C(C)C(=O)C(CC)C2OC3(C=CC(O)[C@@]4(CC[C@](C)(C5CC[C@@](O)(CC)C(C)O5)O4)O3)C(C)CC2C)O1` (stereo not given in full) gave a parasite growth, % of control (lower = inhibition) of 7.13%. The same molecule came in with a growth, % of control in [2] of 16.9%. Moreover, the cell viability, % of control (lower = more cytotoxic) in [3] stood at 16%. Besides, the viability (% of control) in test [4] was 12.3%. In addition, the Potency result in test [5] and in test [6] was “inactive” throughout. For the same molecule, the Potency in [7] is 1.18 µM (active); in test [8], 1.48 µM (active); in [9], 0.833 µM (active); in test [10], 2.64 µM (active).
`OCCN1C[C@H](O)[C@@H](O)[C@H](O)[C@@H]1CO` registered a parasite growth, % of control (lower = inhibition) in test [1] of 85.5%. The molecule also gave a growth, % of control in test [2] of 97.8%. Moreover, in [3], the cell viability, % of control (lower = more cytotoxic) worked out at 122%. Moreover, in [4], the viability (% of control) is 103%. Besides, the Potency entry in test [5], in [6], in test [7], in [8], in test [9] and in test [10] was “inactive” in each case.

Values taken from PubChem BioAssay (NCATS).
